Here are results for three compounds from PubChem BioAssay AID651598 (Sanford-Burnham Center for Chemical Genomics, 2012).

Each structure is given as a SMILES string. Values joined by “and” are separate entries in the source; they are usually repeats but may differ in a detail not shown here. Equal entries are not always repeated.

The target of this assay is C-X-C chemokine receptor type 6 (Homo sapiens) (UniProt O00574). The assay is described as follows: apelin receptor (APJ) antagonists, SAR follow-up, counter-screen for CXCR6 antagonist project, cell-based, beta-arrestin, DiscoveRx, panel, CHO-K1 (AID 651598). The settings on record: CHO-K1 PathHunter beta-arrestin luminescence, antagonist mode; run 4, at 80 µM (top of the series). Background: Counterscreens check selectivity or assay interference.
Chain of C-X-C chemokine receptor type 6 (Homo sapiens) (O00574 whole entry, looked up): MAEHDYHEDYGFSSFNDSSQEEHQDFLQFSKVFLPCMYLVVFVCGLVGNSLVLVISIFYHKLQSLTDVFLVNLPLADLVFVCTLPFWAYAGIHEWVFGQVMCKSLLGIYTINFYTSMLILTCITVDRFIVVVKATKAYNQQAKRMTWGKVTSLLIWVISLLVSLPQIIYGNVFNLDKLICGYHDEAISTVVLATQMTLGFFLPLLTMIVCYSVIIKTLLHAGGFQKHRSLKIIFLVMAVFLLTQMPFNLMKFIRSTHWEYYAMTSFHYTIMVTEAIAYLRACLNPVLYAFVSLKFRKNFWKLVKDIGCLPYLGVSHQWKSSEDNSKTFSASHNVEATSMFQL

On to `COc1cc(C(=O)NC2CC3CCCC(C2)N3CC(=O)Nc2ccccc2)cc(OC)c1OC` (stereo not drawn), for which the inhibition (commonly the drop in the measured response relative to a control, in per cent) is 88.8% and 51.2% and 29%.
The same measure for `COc1cc(C(=O)NC2CC3CCC(C2)N3CC(=O)Nc2ccccc2)cc(OC)c1OC` (stereo not drawn): 45.8% and 2.45%; for `COc1cc(C(=O)NC2CCN(CC(=O)Nc3ccccc3)CC2)cc(OC)c1OC`: 29.6%.
